From PubChem BioAssay AID485313 (National Center for Advancing Translational Sciences (NCATS), 2010)
Out of some 320,000 compounds screened, about 7,600 (2.4%) were called active. Not shown: some 3% with an inconclusive outcome. Calls come from the whole dose curve; as a rule, active = well fitted activation curve with a large enough effect; inconclusive = small, poorly fitted or top-dose-only effect; inactive = no such curve, though single readings can be large or run the other way. Shown is part of a subset that was picked to be rich in actives.

Assay: qHTS Assay for NPC1 Promoter Activators; note: nearly all actives have a fitted effect of over 60% in size; for activation: % of control where 0% means no effect
Conditions: Huh7 NPC1 promoter luciferase reporter, 24 h; series mostly up to 9.22 µM; activation: at the top concentration
Method in brief: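 Luminescence read-out of NPC1 promoter-driven luciferase in stably transfected Huh7 cells; compounds delivered in DMSO and left 24 h at 37C, 5% CO2, qHTS titration format.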
Potency is the fitted concentration of half-maximal effect.

activation, inactive:
CN(CC(=O)Nc1ccc(Cl)cc1)CC(=O)Nc1cccc2ccccc12 -4.37%
Cc1cccc(-n2cnc(C(=O)NNC(=S)Nc3ccccc3)c2)n1 -1.83%
O=S(=O)(NC1CCN(S(=O)(=O)c2ccc3c(c2)OCCO3)CC1)c1c(F)cccc1F -2.67%
C[C@@H](NC(=O)c1nc[nH]c1C(=O)N1CCN(C(=O)OC(C)(C)C)CC1)c1ccccc1 -3.87%
CNC(=S)N/N=C/c1ccc(N2CCOCC2)s1 2.1%
Cc1ccc(C)c(NC(=S)NNC(=O)c2csc(C)c2)c1 -1.13%
CN(CC(=O)Nc1ccc(F)c(F)c1F)C(=O)Cn1cnc2c1c(=O)n(C)c(=O)n2C -0.741%
O=C(Nc1ccc(C(F)(F)F)cc1)c1cccc(-n2cnnn2)c1 -7.93%
CC(=O)NC(NC(=S)Nc1c(C)n(C)n(-c2ccccc2)c1=O)C(Cl)(Cl)Cl (stereo not drawn) -2.49%
CC(C)Oc1ccc(S(=O)(=O)N2CCOCC2)cc1NC(=O)C1CCCC1 1.15%
COc1ccc(C(=O)NNC(=O)c2cnccn2)cc1[N+](=O)[O-] 0.689%
CCOc1ccc(C(=O)Nc2nccs2)cc1[N+](=O)[O-] 28.4%
CC1CCCCC1NC(=O)NC(=O)COC(=O)C1=NN(c2ccccc2)C(=O)CC1 (stereo not drawn) -3.42%
Cc1ccc(S(=O)(=O)CCC(=O)OCC(=O)NCCc2ccc(S(N)(=O)=O)cc2)cc1 0.187%
CCOc1ncccc1C(=O)OCC(=O)Nc1cccc(S(=O)(=O)N2CCCCCC2)c1 -0.375%
Cc1ccc(NC(=O)CCC(=O)N2CCC(c3ccccc3)=N2)cc1S(=O)(=O)N1CCCCC1 -1.45%
CCOc1ncccc1C(=O)OCC(=O)N1c2ccccc2CC1C (stereo not drawn) -6.3%
CC12CCC(C(=O)N3CCN(c4ncccn4)CC3)(c3nc4ccccc4nc31)C2(C)C (stereo not drawn) -0.0128%
COc1ccc2ccn(C)c2c1 0.38%
O=C(/C=C/c1ccc2c(c1)OCO2)NCc1cn2cc(Cl)ccc2n1 -5.97%
O=C(COC(=O)c1ccccn1)NNC(=O)c1ccc([N+](=O)[O-])cc1 0.17%
CCc1sc(C(=O)N2CCN(CC(=O)Nc3cccc(F)c3)CC2)cc1C -2.76%
CNc1nc(SC)nc(N(C#N)CC(=O)OC)n1 -10.5%
COc1ccc(C(=O)N/N=c2\oc3ccccc3cc2C(N)=O)cc1 3.62%
O=C(Cc1cccs1)Nc1nnc(C2CC2)s1 -1.03%
CCC(C)NC(=O)c1ccc(NC(=O)CC2SC(N3CCCCC3)=NC2=O)cc1 (stereo not drawn) -7.63%
CN(C)C1=NC[C@H](Cc2ccccc2)N1CCc1ccc(F)cc1 -6.2%
O=C(NCCCc1ccccc1)c1cc(COc2c(F)cccc2F)on1 24.8%
Cc1cc(C)cc(NC(=O)C(OC(=O)c2ccc(O)cc2)c2ccccc2)c1 (stereo not drawn) 0.458%
CC(C)c1nc2cc(C(=O)NC(C)c3cnn(C)c3)ccc2o1 (stereo not drawn) -0.273%
OC(c1nc2ccccc2[nH]1)C(O)C(O)C(O)c1nc2ccccc2[nH]1 (stereo not drawn) 0.601%
CCOC(=O)CSc1nnc(CNc2nc(-c3ccccc3)cs2)n1C -0.901%
COc1ccc(Cn2c(O)c(/C=C3/C=CC=N3)c(=O)[nH]c2=O)cc1 3.01%
CCCCOC(=O)Nc1nnc(CC(=O)NCc2ccccc2)s1 -2.1%
O=C(NCc1cccc(Cl)c1)C1=CC=CN2CCS(=O)(=O)N=C12 0.609%
O=C1C=C(c2cc(C(F)(F)F)cc(C(F)(F)F)c2)C[C@@H](c2ccc3c(c2)OCO3)C1 -0.428%
COc1ccc(/C(O)=C2/C(=O)C(=O)N(c3nc(C)c(C)s3)C2c2ccco2)cc1 (stereo not drawn) 2.32%
CN(C(=O)COC(=O)c1cc(=O)[nH]c2ccccc12)C1CCCCC1 16.7%
Clc1ccc(-c2ncc3ccccn23)c(Cl)c1 -8.18%
Cc1ccc(Nc2ncnc3c2cnn3C)c(C)c1 -1.96%
COc1ccc2cc(C(=O)O)n(CC(=O)c3ccccc3)c2c1 -1.96%
CSc1ccccc1OCc1cc(C(=O)N(C)CCc2c(C)n[nH]c2C)no1 -11.9%
CCCn1nc(C(=O)OCc2nc(N)nc(Nc3ccccc3C)n2)c2ccccc2c1=O -0.194%
Cc1cc(C)c(S(=O)(=O)N2CCC(C(=O)OCc3c(C)noc3C)CC2)c(C)c1 -2.63%
O=C(COC(=O)C1CC2CCCC(C1)C2=O)NC(=O)c1ccccc1 (stereo not drawn) 1.55%
O=[N+]([O-])c1ccc2oc(-c3cccc(O)c3)nc2c1 26.8%
CO[C@H]1[C@@H]2C=CO[C@@H](O[C@H]3O[C@@H](CO)[C@H](O)[C@@H](O)[C@@H]3O)[C@@H]2[C@@]2(CO)O[C@@H]12 0.15%
COC(=O)CSc1nc(C)c2ccc(OC)cc2n1 -0.564%
COC(=O)c1ccc(OC(=O)c2cnccn2)cc1 0.63%
O=c1c2ccccc2nc2n1C(CSc1ccc(Cl)cc1)CN2 (stereo not drawn) 1.89%
Cc1ccccc1NC(=O)Cc1nc(COC(=O)c2ccc(C(F)(F)F)cc2)cs1 -2.66%
CN(Cc1ccccc1)S(=O)(=O)c1nnc(NC(=O)c2ccccc2F)s1 1.08%
Cc1c(NC(=O)Nc2ccccc2)cccc1[N+](=O)[O-] 0.25%
O=C(Nc1ccc2c(c1)OCCO2)c1ccoc1 29.1%

Potency, active:
C/C(=N\NC(=O)c1nc(C)cc(C)n1)c1ccccc1 1580 nM
N#Cc1ccccc1NC(=O)c1cccc(COc2ccc(Cl)cc2Cl)c1 316 nM
COc1ccc(C(CC(=O)c2ccccc2)S(=O)(=O)c2ccccc2)cc1 (stereo not drawn) 3550 nM
COc1ccc(-c2cc3ncccc3cn2)cc1 2240 nM
O=C(/C=C/c1ccc(N2CCOCC2)cc1)c1ccccc1 2000 nM
Cc1ccc(C(=O)CSc2nc3ccccc3c(=O)n2N)o1 3980 nM
COc1ccc(/C=N/Nc2nc3ccccc3o2)cc1OC 2000 nM
CCCNC(=O)c1c(Cl)cnn1-c1ccc(C)cc1 2510 nM
Clc1ccc2nc(CSc3ccccc3)cn2c1 501 nM
O=C(Nc1nnc(-c2ccccc2F)s1)c1ccccc1F 1580 nM
Cc1ccc(-c2nc(-c3ccncc3)no2)c(C)c1 3160 nM
O=C(CSC(=S)N1CCOCC1)c1ccccc1 501 nM
CCc1ccc2oc(-c3ccc(N)cc3)nc2c1 708 nM
c1cnc(N2CCN(c3ccc4ccccc4n3)CC2)nc1 1410 nM
